Records with an inconclusive call do not appear. The source made the active and inactive calls. Unless noted, the call rests on the fitted dose curve.
Key:
[1] = qHTS assay to identify small molecule agonists of the sonic hedgehog signaling (Shh) pathway (AID 1259368);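 further: NIH/3T3-derived 3T3Gli1-Luc cells carrying a stable Gli1-driven firefly luciferase reporter; series mostly up to about 92 µM; nearly all actives have a fitted effect of over 15% in size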
Method in brief: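 3T3Gli1-Luc (NIH/3T3 clone, stable Gli1-Luc); 4 hr pre-incubation, then cpd in DMSO 24 hr, 37 C/5% CO2; luciferase reagent 30 min RT; luminescence.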

[2] = qHTS assay to identify small molecule antagonists of the sonic hedgehog signaling (Shh) pathway (AID 1259369); further: nearly all actives have a fitted effect of over 45% in size
Method in brief: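 3T3Gli1-Luc, conditioned-medium-stimulated, 24hr cpd, 37C/5% CO2; Gli1-driven firefly Luc luminescence after 30min RT with luciferase reagent. Cells plated 4hr before cpd.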

[3] = molecular target: Estrogen receptor beta (Homo sapiens) (UniProt Q92731); test: qHTS assay to identify small molecule agonists of the estrogen receptor beta (ER-beta) signaling pathway (AID 1259377; active means well fitted activation curve with a large enough effect in the signal ratio in the repeat runs, not every such curve was filed as active; the % refers to the signal ratio)
Estrogen receptor beta (Homo sapiens), sequence (Q92731 whole entry, looked up): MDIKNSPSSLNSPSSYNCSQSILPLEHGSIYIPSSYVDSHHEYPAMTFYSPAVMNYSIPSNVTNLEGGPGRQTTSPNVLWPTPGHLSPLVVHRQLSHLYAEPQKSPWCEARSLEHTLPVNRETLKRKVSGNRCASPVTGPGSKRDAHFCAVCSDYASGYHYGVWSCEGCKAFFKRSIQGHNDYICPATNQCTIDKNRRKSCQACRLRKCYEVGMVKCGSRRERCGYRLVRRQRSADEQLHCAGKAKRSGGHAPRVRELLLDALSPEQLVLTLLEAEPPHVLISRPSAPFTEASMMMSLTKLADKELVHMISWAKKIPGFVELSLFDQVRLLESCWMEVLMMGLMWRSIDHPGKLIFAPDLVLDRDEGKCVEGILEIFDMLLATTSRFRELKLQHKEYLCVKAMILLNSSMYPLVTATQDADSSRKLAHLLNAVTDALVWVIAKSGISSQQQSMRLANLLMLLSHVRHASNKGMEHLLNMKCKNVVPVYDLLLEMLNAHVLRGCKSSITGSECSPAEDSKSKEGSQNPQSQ
Method in brief: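 In HEK293T cells bearing a UAS-beta-lactamase reporter under ER-beta control, DMSO-delivered compounds were incubated for 16 hr at 37C. Activity was detected as fluorescence 2 hours after LiveBLAzer B/G FRET substrate addition.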

[4] = molecular target: Estrogen receptor beta (Homo sapiens) (UniProt Q92731); test: qHTS assay to identify small molecule antagonists of the estrogen receptor beta (ER-beta) signaling pathway (AID 1259378; active means well fitted inhibition curve with a large enough effect in the signal ratio in the repeat runs, not every such curve was filed as active; the % refers to the signal ratio)
Method in brief: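 ER-beta-UAS-bla HEK293T cells in 2% charcoal-stripped FBS medium treated with compound plus 1nM final 17-beta-estradiol for 16 hr at 37C. Beta-lactamase reporter read by FRET substrate fluorescence after 2 hours at room temperature.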

[5] = qHTS assay to identify small molecule agonists of the androgen receptor (AR) signaling pathway in the presence of an antagonist - cell viability counter screen (AID 1259379; active means well fitted curve in the direction sought with a large enough effect in the repeat runs; an effect the other way counts as inactive or inconclusive;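 further: MDA-kb2 human breast cancer cells carrying an MMTV luciferase reporter; series mostly up to about 92 µM; nearly all actives have a fitted effect of over 25% in size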)
Method in brief: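 Cells: MDA-kb2 (MMTV-luc, AR and GR elements), 3,000/well, 5 hr settle. Added: nilutamide 3.0uM final, then compounds (15 conc.). Incubation: 16 hr, 37C, no CO2. Read-out: CellTiter-Fluor, 1 hr, fluorescence.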

[6] = molecular target: Estrogen receptor (Homo sapiens) (UniProt P03372); test: qHTS assay to identify small molecule agonists of the estrogen receptor alpha (ER-alpha) signaling pathway in the presence of an antagonist (AID 1259383); further: top concentration of the series differs between compounds; nearly all actives have a fitted effect of over 15% in size
Estrogen receptor (Homo sapiens), sequence (P03372 whole entry, looked up): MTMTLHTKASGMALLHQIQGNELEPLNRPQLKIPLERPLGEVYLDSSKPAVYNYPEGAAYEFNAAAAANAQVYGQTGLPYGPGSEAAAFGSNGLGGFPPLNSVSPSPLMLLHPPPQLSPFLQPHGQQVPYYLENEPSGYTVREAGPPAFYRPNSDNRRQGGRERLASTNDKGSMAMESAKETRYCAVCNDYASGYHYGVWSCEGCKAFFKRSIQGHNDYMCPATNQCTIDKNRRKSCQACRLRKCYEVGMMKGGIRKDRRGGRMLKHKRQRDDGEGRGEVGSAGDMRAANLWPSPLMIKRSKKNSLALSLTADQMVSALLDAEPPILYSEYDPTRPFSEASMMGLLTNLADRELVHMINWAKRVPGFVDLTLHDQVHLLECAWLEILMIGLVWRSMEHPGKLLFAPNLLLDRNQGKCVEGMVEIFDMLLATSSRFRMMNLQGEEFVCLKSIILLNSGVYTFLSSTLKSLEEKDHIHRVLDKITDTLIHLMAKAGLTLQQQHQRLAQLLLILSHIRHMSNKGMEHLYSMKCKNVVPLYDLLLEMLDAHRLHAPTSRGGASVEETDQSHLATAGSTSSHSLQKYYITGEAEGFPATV
Method in brief: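 VM7Luc4E2, endog. ER-alpha + 4×ERE-luc; charcoal-stripped FBS, phenol red-free, 5 d; 24hr plating; +10.0nM ICI-182,780 (final); cpds 15 conc, 22hr, 37C/5% CO2; ONE-Glo luminescence.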

[7] = qHTS assay to identify small molecule agonists or antagonists of the thyroid stimulating hormone receptor (TSHR) signaling pathway - wild type cell line counter screen (AID 1259384)
Method in brief: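 Wild-type Hek293 cells, 800/well, 18 h at 37C, then compound with Ro20-1724 for 30 min RT. cAMP by HTRF (cAMP-d2/anti-cAMP cryptate), 1 h RT, fluorescence read. 15 concentrations, triplicates.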

[8] = molecular target: Thyrotropin receptor (Homo sapiens) (UniProt P16473); test: qHTS assay to identify small molecule antagonists of the thyroid stimulating hormone receptor (TSHR) signaling pathway (AID 1259385); further: nearly all actives have a fitted effect of over 20% in size
Thyrotropin receptor (Homo sapiens), sequence (P16473 whole entry, looked up): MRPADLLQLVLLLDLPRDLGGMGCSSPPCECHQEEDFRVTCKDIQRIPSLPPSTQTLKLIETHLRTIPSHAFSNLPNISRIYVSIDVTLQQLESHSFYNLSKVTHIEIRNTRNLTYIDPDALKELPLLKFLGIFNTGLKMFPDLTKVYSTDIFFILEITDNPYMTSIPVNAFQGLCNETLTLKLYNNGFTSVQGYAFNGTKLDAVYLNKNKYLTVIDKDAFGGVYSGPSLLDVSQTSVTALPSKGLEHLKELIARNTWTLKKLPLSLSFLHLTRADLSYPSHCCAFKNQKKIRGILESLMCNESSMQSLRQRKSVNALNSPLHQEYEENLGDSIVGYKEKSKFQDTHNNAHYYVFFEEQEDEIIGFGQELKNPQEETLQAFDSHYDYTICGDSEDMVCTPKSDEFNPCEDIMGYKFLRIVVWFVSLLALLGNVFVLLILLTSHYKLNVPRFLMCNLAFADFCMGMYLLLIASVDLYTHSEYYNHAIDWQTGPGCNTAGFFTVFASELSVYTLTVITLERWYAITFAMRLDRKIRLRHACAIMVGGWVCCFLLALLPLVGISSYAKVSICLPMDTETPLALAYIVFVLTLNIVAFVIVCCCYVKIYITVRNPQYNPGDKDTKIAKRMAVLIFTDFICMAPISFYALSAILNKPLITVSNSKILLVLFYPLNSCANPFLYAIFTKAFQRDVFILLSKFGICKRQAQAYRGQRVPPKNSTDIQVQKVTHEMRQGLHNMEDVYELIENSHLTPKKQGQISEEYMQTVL
Method in brief: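 TSHR-HEK293 cells (800/well) plated 18 h, then compounds with Ro20-1724 and TSH at 1.5 ng/mL final, 30 min at room temperature. cAMP quantified by HTRF (cAMP-d2/anti-cAMP-cryptate, 1 h); 15 concentrations in triplicate.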

[9] = molecular target: Progesterone receptor (Homo sapiens) (UniProt P06401); test: qHTS assay to identify small molecule agonists of the progesterone receptor (PR) signaling pathway (AID 1346784); further: nearly all actives have a fitted effect of over 30% in size
Progesterone receptor (Homo sapiens), sequence (P06401 whole entry, looked up): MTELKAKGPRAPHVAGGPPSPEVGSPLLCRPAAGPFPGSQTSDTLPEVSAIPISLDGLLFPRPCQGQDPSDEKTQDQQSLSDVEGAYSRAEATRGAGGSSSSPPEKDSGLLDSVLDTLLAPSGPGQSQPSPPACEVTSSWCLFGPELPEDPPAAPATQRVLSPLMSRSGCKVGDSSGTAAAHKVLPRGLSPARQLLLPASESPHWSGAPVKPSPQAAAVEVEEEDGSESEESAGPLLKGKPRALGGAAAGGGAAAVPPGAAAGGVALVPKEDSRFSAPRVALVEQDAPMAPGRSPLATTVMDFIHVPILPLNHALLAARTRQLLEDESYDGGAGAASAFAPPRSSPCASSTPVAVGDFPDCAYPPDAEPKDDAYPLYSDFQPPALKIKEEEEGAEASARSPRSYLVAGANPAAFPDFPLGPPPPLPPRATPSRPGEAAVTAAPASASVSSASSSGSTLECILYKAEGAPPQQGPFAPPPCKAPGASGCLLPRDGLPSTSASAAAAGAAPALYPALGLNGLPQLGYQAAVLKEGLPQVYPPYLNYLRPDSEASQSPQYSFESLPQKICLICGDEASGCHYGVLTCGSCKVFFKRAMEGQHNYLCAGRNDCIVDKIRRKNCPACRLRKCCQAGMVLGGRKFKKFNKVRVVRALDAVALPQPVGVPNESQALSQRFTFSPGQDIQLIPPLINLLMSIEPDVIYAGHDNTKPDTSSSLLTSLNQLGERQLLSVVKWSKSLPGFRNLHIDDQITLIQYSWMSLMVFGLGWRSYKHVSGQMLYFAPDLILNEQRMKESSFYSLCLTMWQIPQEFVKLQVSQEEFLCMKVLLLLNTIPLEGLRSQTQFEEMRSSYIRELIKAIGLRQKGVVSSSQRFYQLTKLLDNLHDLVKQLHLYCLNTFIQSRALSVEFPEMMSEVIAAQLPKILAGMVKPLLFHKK
Method in brief: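 Using charcoal-stripped serum (2%) to limit endogenous steroids, PR-UAS-bla HEK 293T cells received compounds for 16 hr at 37C after 6 hr plating; beta-lactamase FRET fluorescence was recorded following 2 hr substrate loading at room temperature.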

[10] = molecular target: Progesterone receptor (Homo sapiens) (UniProt P06401); test: qHTS assay to identify small molecule antagonists of the progesterone receptor (PR) signaling pathway (AID 1346795; active means well fitted inhibition curve with a large enough effect in the signal ratio in the repeat runs, not every such curve was filed as active; the % refers to the signal ratio)
Method in brief: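 Inhibition of R5020-induced (1 nM final) beta-lactamase reporter signal in PR-UAS-bla HEK293T cells was scored by FRET fluorescence after overnight (16 hr) compound treatment.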

[11] = qHTS assay to identify small molecule agonists of the progesterone receptor (PR) signaling pathway - cell viability counter screen (AID 1346799); further: nearly all actives have a fitted effect of over 45% in size
Method in brief: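 Cytotoxicity in PR-bla HEK293T cells: 16 h compound, 37C; CellTiter-Glo added post-FRET read; luminescence after 30 min RT.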

[12] = qHTS assay to identify small molecule antagonists of the TGF-beta/Smad signaling pathway - cell viability counter screen (AID 1346824; active means well fitted curve in the direction sought with a large enough effect in the repeat runs; an effect the other way counts as inactive or inconclusive; further: nearly all actives have a fitted effect of over 50% in size)
Method in brief: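 SBE-bla HEK 293T cells, incubated overnight, then compound plus 0.25 ng/mL TGF-beta1 (stock added) for 5 hr at 37 C. Viability was read in the same wells by CellTiter-Glo luminescence after 30 min at room temperature.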

[13] = qHTS assay to identify small molecule agonists of the TGF-beta/Smad signaling pathway - cell viability counter screen (AID 1346829; active means well fitted curve in the direction sought with a large enough effect in the repeat runs; an effect the other way counts as inactive or inconclusive; further: top concentration of the series differs between compounds; nearly all actives have a fitted effect of over 45% in size)
Method in brief: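 In parallel with the Smad reporter read, viability of HEK 293T cells stably carrying SBE-bla is quantified by ATP luminescence following 5 hr compound treatment.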

[14] = qHTS assay to identify small molecule agonists of the estrogen receptor beta (ER-beta) signaling pathway - cell viability counter screen (AID 1259380; active means well fitted curve in the direction sought with a large enough effect in the repeat runs; an effect the other way counts as inactive or inconclusive; further: nearly all actives have a fitted effect of over 30% in size)
Method in brief: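 HEK293T ER-beta-UAS-bla; 2% CS-FBS; 6 hr pre-plate, 16 hr cpd at 37C/5% CO2; LiveBLAzer read first, then CellTiter-Glo 30 min RT, luminescence.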

[15] = qHTS assay to identify small molecule antagonists of the estrogen receptor beta (ER-beta) signaling pathway - cell viability counter screen (AID 1259382; active means well fitted curve in the direction sought with a large enough effect in the repeat runs; an effect the other way counts as inactive or inconclusive; further: series mostly up to about 92 µM; nearly all actives have a fitted effect of over 55% in size)
Method in brief: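 Cells: ER-beta-UAS-bla HEK293T, 2,000/well, 2% CS-FBS, 6 hr settle. Cpd + E2 (1nM final), 16 hr, 37C/5% CO2. Bla FRET substrate 2 hr RT, then CellTiter-Glo 30 min RT, luminescence.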

[16] = qHTS assay to identify small molecule agonists of the estrogen receptor alpha (ER-alpha) signaling pathway in the presence of an antagonist - cell viability counter screen (AID 1259386; active means well fitted curve in the direction sought with a large enough effect in the repeat runs; an effect the other way counts as inactive or inconclusive;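 further: series mostly up to about 92 µM; cells exposed to compounds for 22 h at 37 °C before the viability read; nearly all actives have a fitted effect of over 30% in size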)
Method in brief: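 VM7Luc4E2, stripped-serum pre-culture 5 d; 24hr plating; +ICI-182,780 10.0nM final; cpds 15 conc, 22hr, 37C/5% CO2; CellTiter-Fluor added at 21hr, fluorescence 1hr later.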

[17] = qHTS assay to identify small molecule antagonists of the progesterone receptor (PR) signaling pathway - cell viability counter screen (AID 1346798; active means well fitted curve in the direction sought with a large enough effect in the repeat runs; an effect the other way counts as inactive or inconclusive; further: series mostly up to about 92 µM; nearly all actives have a fitted effect of over 50% in size)
Method in brief: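 ATP content as viability readout: CellTiter-Glo luminescence, 30 min room temperature, in PR-UAS-bla HEK293T cells after 16 hr compound/R5020 treatment at 37C and 5% CO2.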

[18] = qHTS assay to identify small molecule agonists of the TGF-beta/Smad signaling pathway (AID 1346859; active means well fitted activation curve with a large enough effect in the signal ratio in the repeat runs, not every such curve was filed as active; the % refers to the signal ratio; further: series mostly up to about 77 µM)
Method in brief: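 Stable Smad binding element-beta-lactamase HEK 293T cells; 5 hr compound exposure at 37 C under 5% CO2; 2 hr room-temperature substrate step; fluorescence excited at 405 nm, collected at 460 nm and 530 nm.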

[19] = molecular target: Thyrotropin-releasing hormone receptor (Homo sapiens) (UniProt P34981); test: qHTS assay to identify small molecule antagonists of the thyrotropin-releasing hormone receptor (TRHR) signaling pathway (AID 1346877; active means well fitted inhibition curve with a large enough effect in the repeat runs, not every such curve was filed as active; further: series mostly up to about 51 µM)
Thyrotropin-releasing hormone receptor (Homo sapiens), sequence (P34981 whole entry, looked up): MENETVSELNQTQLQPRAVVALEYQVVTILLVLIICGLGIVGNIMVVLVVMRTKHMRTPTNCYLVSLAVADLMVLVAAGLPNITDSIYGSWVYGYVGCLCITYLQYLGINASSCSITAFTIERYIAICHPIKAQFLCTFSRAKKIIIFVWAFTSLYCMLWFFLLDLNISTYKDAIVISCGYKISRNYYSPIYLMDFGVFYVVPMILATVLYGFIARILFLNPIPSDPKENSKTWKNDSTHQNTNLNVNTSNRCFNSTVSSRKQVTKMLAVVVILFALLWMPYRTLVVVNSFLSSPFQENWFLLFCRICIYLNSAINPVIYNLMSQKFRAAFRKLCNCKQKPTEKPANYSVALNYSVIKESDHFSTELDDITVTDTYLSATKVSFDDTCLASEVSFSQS
Method in brief: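 Intracellular calcium fluorescence, read kinetically every second over 3 min, reports TRH-evoked signalling in HEK293 cells carrying TRHR. Test compounds were added 5 min ahead of a 1 nM TRH challenge.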
On the % scale 0 is the no-effect control and ±100 the full control effect.

CN(C)C(=O)NC1(c2ccccc2)CCN(CCC[C@]2(c3ccc(Cl)c(Cl)c3)CCCN(C(=O)c3ccccc3)C2)CC1
inactive: activity change [1] -5.82% [at 18.9 µM, stronger effect = higher value] | activity change, negative = inhibition [2] -22.9% [at 19 µM] | activation [3] -0.37% [at 19 µM] | activity, negative = inhibition [4] -8.74% [at 19 µM] | activity change, negative = cytotoxicity [5] -7% [at 19 µM] | activation [6] -0.618% [at 19 µM] | cAMP activity change [7] -1.66% [at 18.9 µM] | activity change, negative = inhibition [8] -0.429% [at 19 µM] | activation [9] -5.56% [at 19 µM] | activity change, negative = inhibition [10] -8.48% [at 18.9 µM] | activity change, negative = cytotoxicity [11] 3.74% [at 19 µM] | viability change, negative = cytotoxic [12] 0% [at 15.8 µM] | activity change, negative = cytotoxicity [13] 2.25% [at 15.8 µM]

O=C(C(Cl)Cl)N1CCOC12CCCCC2
inactive: Potency [1] | Potency [2] | outcome [3] | Potency [4] | Potency [14] | outcome [15] | Potency [6] | outcome [7] | Potency [8] | Potency [16] | Potency [17] | Potency [11] | outcome [12] | outcome [13] | outcome [18] | outcome [19]

CCc1nnc(NS(=O)(=O)c2ccc(N)cc2)s1
inactive: Potency [1] | Potency [2] | outcome [3] | Potency [4] | Potency [14] | outcome [15] | outcome [7] | Potency [8] | Potency [16] | Potency [9] | Potency [10] | Potency [17] | outcome [12] | outcome [13] | outcome [18]

NC(Cc1ccc(F)cc1)C(=O)O (stereo not given)
inactive: activity change [1] 0.322% [at 8.39 µM, stronger effect = higher value] | activity change, negative = inhibition [2] -11.4% [at 8.39 µM] | activation [3] -1.32% [at 8.39 µM] | activity, negative = inhibition [4] 7.98% [at 8.39 µM] | activity change, negative = cytotoxicity [14] 1.35% [at 8.39 µM] | activity change, negative = cytotoxicity [15] 1.79% [at 8.39 µM] | cAMP activity change [7] -1.15% [at 8.39 µM] | activity change, negative = inhibition [8] -1.13% [at 8.39 µM] | activity change, negative = cytotoxicity [16] 2.6% [at 8.39 µM] | activation [9] 0.365% [at 8.39 µM] | activity change, negative = cytotoxicity [17] -3.28% [at 8.39 µM] | activity change, negative = cytotoxicity [11] 1.93% [at 8.39 µM] | viability change, negative = cytotoxic [12] 18.5% [at 6.97 µM] | activity change, negative = cytotoxicity [13] 4.18% [at 6.97 µM] | activation [18] -0.692% [at 6.97 µM] | activity, negative = inhibition [19] -1.45% [at 4.65 µM]

Source: PubChem BioAssay (Tox21)
